Screening results as filed in PubChem.
Shown is part of a subset that was picked to be rich in hits.
ALOX12 inh = ALOX12 (human) lipoxygenase inhibition; purified 12hLO, xylenol orange hydroperoxide absorbance; hit rate 1.1% among 580,000; Potency, µM (titrated, usually from 108 µM), inactives show at the top dose activity change, negative = inhibition, usual class: inhibitors; further: on the % scale 0 is the no-effect control and ±100 the full control effect
Target sequence (P18054 whole entry, looked up): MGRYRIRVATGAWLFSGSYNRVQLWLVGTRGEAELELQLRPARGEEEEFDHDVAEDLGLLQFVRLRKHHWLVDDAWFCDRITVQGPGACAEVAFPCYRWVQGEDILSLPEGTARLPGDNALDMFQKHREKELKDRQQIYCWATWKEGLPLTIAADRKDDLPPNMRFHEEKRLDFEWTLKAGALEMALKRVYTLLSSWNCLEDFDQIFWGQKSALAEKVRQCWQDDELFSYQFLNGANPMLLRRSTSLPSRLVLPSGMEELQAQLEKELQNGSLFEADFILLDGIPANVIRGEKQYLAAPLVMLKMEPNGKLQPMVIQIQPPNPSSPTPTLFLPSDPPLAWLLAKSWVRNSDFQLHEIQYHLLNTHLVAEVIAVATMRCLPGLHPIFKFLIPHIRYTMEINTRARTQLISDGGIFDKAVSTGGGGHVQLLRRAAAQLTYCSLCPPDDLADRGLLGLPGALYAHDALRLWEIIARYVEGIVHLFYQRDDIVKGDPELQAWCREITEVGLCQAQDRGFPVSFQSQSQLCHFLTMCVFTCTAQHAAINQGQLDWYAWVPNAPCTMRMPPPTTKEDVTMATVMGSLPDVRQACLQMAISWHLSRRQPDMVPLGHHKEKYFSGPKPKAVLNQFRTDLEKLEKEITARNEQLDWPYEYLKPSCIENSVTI
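Purified human 12hLO (150 nM final) in 25 mM Hepes, 0.01% Triton X-100, pH 7.0 was preincubated 15 min at room temperature with compound. Then 40 uM arachidonic acid was added, 30 min. Hydroperoxide was read by Fe-XO absorbance ratio 573/405 nm.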
VDR inhibitor = inhibitors of human vitamin D receptor; P11473; VDR-SRC2-3 peptide fluorescence polarization, 2 h; Potency, µM, inactives show max response, negative = inhibition, usual class: inhibitors; hit rate 0.93% among 400,000; AID 504847; further: on the % scale 0 is the no-effect control and ±100 the full control effect
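Two reagent solutions held at 4 deg C in the dark were dispensed, compounds pinned at 23 nl, and the mixture incubated 2 h at room temperature. Read-out: fluorescence polarization of VDR–SRC2-3 peptide binding.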
GRP78 ERSR act = inducers of ER stress response in human glioma cells; AID 602332; U87-MG GRP78 promoter luciferase reporter, 16 h; Potency, µM, without a hit: at the top dose activation, most hits filed as activators; hit rate 0.02% among 420,000; further: series mostly up to about 76 µM; % of control where 0% means no effect; nearly all actives have a fitted effect of over 35% in size
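ERSR induction read as luciferase luminescence (Bright-Glo, 10 min at room temperature) in stably transfected human U87-MG glioma cells exposed to compounds for 16 h, using GRP78 as sensor.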
G9a inh = G9a (human) methyltransferase inhibition; Potency, µM (top dose mostly 102 µM), inactives show top-dose activity, negative = inhibition, actives largely listed as inhibitors; G9a H3K9 monomethylation, AlphaScreen, 2 h; hit rate 8.8% among 350,000; AID 504332; Q96KQ7; further: on the % scale 0 is the no-effect control and ±100 the full control effect; nearly all actives have a fitted effect of over 75% in size
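Readings reflect AlphaScreen signal from monomethyl-H3K9 antibody detection. HMT at 20 nM; substrate b-H3K9 500 nM; cofactor SAM 20 uM; 2 h RT reaction; compounds tested as titrations in qHTS with 15 min preincubation.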
Sfp inh = blocks B. subtilis Sfp PPTase activity. Q9F4F7. Biochemical Sfp PPTase activity, qHTS. Potency, µM, for inactives: largest response in the series, negative = inhibition, hits mostly inhibitors. hit rate 3.5% among 310,000. AID 1490;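 further: the enzyme is Sfp with the accession as filed and its product quenches rhodamine fluorescence; 0% = enzyme reaction without inhibitor and -100% = no enzyme wells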
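Fluorescence-quenching assay with 15 nM Sfp, 5 uM rhodamine-CoA and 12.5 uM BHQ-2-labelled ybbR peptide in pH 7.6 Hepes/MgCl2 buffer. Enzyme was pre-incubated with compound for 15 min at room temperature. Rate was taken from the 30-min fluorescence change (525/598 nm).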
Numbers without * were called inactive; ! = repeats disagree; [ ] = dose if it differs, or a comment. The call rests on the fitted dose curve; in most records, active means well fitted curve in the direction sought with a large enough effect; inconclusive means small, poorly fitted or top-dose-only effect, or another doubt; inactive means no such curve, though single readings can be large; an effect the other way counts as inactive or inconclusive. Potency means the concentration at half of the fitted maximal effect.

How did CSc1ccc(C2C(C#N)=C(N)Oc3c2ccc(=O)c2c(C)oc(C)c32)cc1 (stereo unspecified) do in these assays?
ALOX12 inh: inconclusive; VDR inhibitor: 10.9%; GRP78 ERSR act: -8.2%; G9a inh: 31.6µM*; Sfp inh: 56.2µM*

What do the screens show for `COc1ccc(C(=O)N[C@@H]2CCC[C@@H]2C(=O)NC(C)C)cc1`?
ALOX12 inh: 47.0%

Results for COc1cccc2[nH]c(C(=O)NCCCN(C)C)cc12 ?
ALOX12 inh: -10.7%

How did S=C(Nc1ccc(Cl)cc1Cl)N1CCCCC1 do in these assays?
ALOX12 inh: 7.5%; VDR inhibitor: 6.8%; GRP78 ERSR act: 1.9%; G9a inh: 29.4%[59 µM]; Sfp inh: -1.4%

What do the screens show for `C=CCN(CC=C)C(=S)Nc1ccc2nsnc2c1`?
ALOX12 inh: inconclusive; VDR inhibitor: -21.4%; GRP78 ERSR act: -0.8%; G9a inh: 17.8µM*; Sfp inh: 12.6µM*

How did O=C(COc1ccc(-c2ccccc2)cc1)N1CCCC1 do in these assays?
ALOX12 inh: -13.7%; VDR inhibitor: 8.0%; GRP78 ERSR act: 6.1%; G9a inh: 35.5µM*; Sfp inh: 9.7%

What do the screens show for `COc1ccc(N2CCN(Cc3csc(C)c3-c3ccc(C)cc3)CC2)cc1`?
ALOX12 inh: inconclusive; VDR inhibitor: -12.9%; GRP78 ERSR act: -4.2%; G9a inh: 11.2µM*; Sfp inh: -21.4%

How did CC(C)CC(COCc1ccc([N+](=O)[O-])cc1)N1CCN(C(=O)c2ccc(C(F)(F)F)cc2)CCC1=O (stereo unspecified) do in these assays?
ALOX12 inh: -0.1%; VDR inhibitor: -12.1%; GRP78 ERSR act: -4.1%; G9a inh: 50.1µM*; Sfp inh: 4.9%

What do the screens show for `CC12CCC(c3c1nc1ccccc1[n+]3[O-])C2(C)C` (stereo unspecified)?
ALOX12 inh: -13.4%; VDR inhibitor: 70.8µM*; GRP78 ERSR act: -2.7%; G9a inh: 9.9%[59 µM]; Sfp inh: 8.3%

What do the screens show for `COc1cc(/C=N/O)ccc1OCc1ccccc1Cl`?
ALOX12 inh: -11.9%; VDR inhibitor: 8.6%; GRP78 ERSR act: 0.1%; G9a inh: -25.9%; Sfp inh: -8.9%

How did COc1ccc(S(=O)(=O)N2CCCCC2)cc1NC(=S)Nc1cccc(Cl)c1C do in these assays?
ALOX12 inh: 39.8µM*; VDR inhibitor: -24.4%; GRP78 ERSR act: -0.1%; G9a inh: -9.4%[59 µM]; Sfp inh: -6.9%

Results for Cc1ccccc1-c1nnc2sc(NC(=O)c3ccccc3)nn12 ?
ALOX12 inh: -10.5%

How did COc1ccc(C(=O)Nc2ccc3nc(N4CCOCC4)sc3c2)cc1OC do in these assays?
ALOX12 inh: 21.6%; VDR inhibitor: -12.9%; GRP78 ERSR act: -0.3%; G9a inh: -6.9%[12.7 µM]

Results for NC(=O)COC(=O)c1ccc(Cl)c(S(=O)(=O)N(Cc2ccccc2)c2ccc(Cl)cc2)c1 ?
ALOX12 inh: -10.5%; VDR inhibitor: -20.0%; GRP78 ERSR act: 0.6%; G9a inh: inconclusive; Sfp inh: 18.4%

What do the screens show for `CN(C(=O)COc1coc(CN2CCN(c3ccccc3)CC2)cc1=O)c1ccccc1`?
ALOX12 inh: 13.9%; VDR inhibitor: -0.6%; GRP78 ERSR act: -0.1%; G9a inh: -25.8%[0.501 µM]

How did COC(=O)CC(NC(=O)Cc1ccccc1Cl)c1cccs1 (stereo unspecified) do in these assays?
ALOX12 inh: -19.1%

Results for Cc1cccc(C)c1NC(=O)C1c2cccc[n+]2CC(=O)N1Cc1ccc2c(c1)OCO2 (stereo unspecified) ?
ALOX12 inh: inconclusive; VDR inhibitor: 13.1%; GRP78 ERSR act: 0.1%; G9a inh: 8.91µM*; Sfp inh: -7.7%

How did O=[N+]([O-])c1ccccc1N/N=C/c1cccc(O)c1O do in these assays?
ALOX12 inh: -13.1%; VDR inhibitor: -7.8%; GRP78 ERSR act: -1.8%; G9a inh: inconclusive; Sfp inh: 0.5%

How did N[C@H](CO)C(=O)O do in these assays?
ALOX12 inh: inconclusive; VDR inhibitor: -0.6%; GRP78 ERSR act: -2.0%; G9a inh: 11.9µM*!; Sfp inh: -3.6%

Results for O=C(O)c1cc(S(=O)(=O)Nc2cccc3ccccc23)c(Cl)cc1Cl ?
ALOX12 inh: 0.0%; VDR inhibitor: -16.9%; GRP78 ERSR act: 3.0%; G9a inh: 56.2µM*; Sfp inh: -12.3%

What do the screens show for `CC1CN(S(=O)(=O)c2cccc(-c3csc(-c4ccccc4)n3)c2)CC(C)O1` (stereo unspecified)?
ALOX12 inh: 320.6%; VDR inhibitor: -22.3%; GRP78 ERSR act: -0.3%; G9a inh: 17.8µM*; Sfp inh: -5.7%
